Source: PubChem
Smad3 FoxH1 inh = blocks human Smad3 binding to FoxH1 peptide. P84022. TR-FRET Smad3/Dy647-FoxH1 peptide binding, europium anti-His. inhibition, % at 25 µM. 88,000 compounds, 0.29% hits;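 active = compounds that reduce the energy-transfer binding signal between the protein and its labelled peptide by more than half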;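 note: 0% = Smad3 plus labelled peptide maximal FRET and 100% = peptide-only background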
Target sequence (P84022 whole entry, looked up): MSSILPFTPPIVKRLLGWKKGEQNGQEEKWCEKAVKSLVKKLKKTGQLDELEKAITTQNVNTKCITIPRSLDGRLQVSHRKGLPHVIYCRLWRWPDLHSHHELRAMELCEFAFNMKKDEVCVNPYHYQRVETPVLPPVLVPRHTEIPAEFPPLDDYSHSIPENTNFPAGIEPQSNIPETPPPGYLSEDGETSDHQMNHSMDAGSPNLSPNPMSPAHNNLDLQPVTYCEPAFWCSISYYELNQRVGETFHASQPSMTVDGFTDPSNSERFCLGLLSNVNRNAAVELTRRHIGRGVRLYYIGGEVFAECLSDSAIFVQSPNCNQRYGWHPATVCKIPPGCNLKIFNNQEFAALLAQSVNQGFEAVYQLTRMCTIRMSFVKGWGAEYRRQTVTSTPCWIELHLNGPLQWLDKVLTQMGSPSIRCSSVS
ERa SRC1 inh = ER-alpha (human) coactivator binding inhibition | inhibition, % at 25.6 µM | TR-FRET ER-alpha LBD / SRC-1 peptide, estradiol-bound | P03372 | 86,000 compounds, 1.7% hits; in the data active = inhibition above about 50%;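 note: 0% = receptor plus peptide control and 100% = peptide only without receptor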
ERb coact inh = blocks coactivator binding to human estrogen receptor beta. Q92731. TR-FRET ER-beta LBD / SRC1-Cy5 peptide binding; receptor agonist-loaded with 1 µM estradiol. inhibition, % at 25.6 µM. 86,000 compounds, 1.3% hits. AID 633;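 active = compounds whose percent inhibition of the receptor-coactivator binding signal exceeds about 50% in the single-dose screen, limit read from the data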;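 note: 0% = receptor plus peptide wells without compound and 100% = peptide-only wells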
MRP-1 activ = MRP-1 activation; 140,000 compounds, 0.61% hits; H69AR cells + doxorubicin, viability rescue, CellTiter-Glo; viability increase, % at 10 µM;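 active = viability gain under doxorubicin at or above a set limit, the compound median plus 3 SD, cut at about 4.7% in these data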;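 note: MRP-1 overexpressing cells given doxorubicin 25 µM after compound pretreatment; 18-22 h compound pretreatment then 72 h with doxorubicin before readout; 0% = doxorubicin-only wells and 100% = vehicle-treated cells without doxorubicin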
MRP resist rev = reverses drug resistance mediated by MRP | H69AR cells + 2 uM doxorubicin, CellTiter-Glo, 72 h | differential viability (reversal), % at 10 µM | 85,000 compounds, 0.04% hits | AID 602;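 active = viability drop by adding the cancer drug above about 55%, with treated viability meeting a 40% cutoff, limit read from the data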;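 note: viability without doxorubicin minus viability with 2 µM doxorubicin for each compound; larger differential means the compound sensitizes cells more to doxorubicin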
ERa SRC1 pot = ER-alpha (human) coactivator binding potentiation. TR-FRET ERalpha-LBD/SRC-Cy5 coactivator binding, 2 h; 100 = basal binding, no effect. AID 639. coactivator binding (% of control), % at 25.6 µM. 86,000 compounds, 1.3% hits. P03372; in the data active = activity above about 200%;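 note: binding measured in presence of low estradiol as agonist stimulus; 0% = peptide alone without receptor and 100% = receptor with peptide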
* hit, by the source's call; [ ] = remark or other dose. In the library only some 2.8% were active in any assay of this set; here they are far more common.

What do the screens show for `O=C(COc1ccc(Cl)cc1)NCc1nnc2c3ccccc3c(-c3ccccc3)nn12`?
MRP-1 activ: 5.0*

Results for O=C(O)c1cc(Nc2nc(N3CCOCC3)nc(N3CCOCC3)n2)ccc1Cl ?
Smad3 FoxH1 inh: -6.5; ERa SRC1 inh: 1.9; ERb coact inh: 9.2; MRP-1 activ: -2.5; MRP resist rev: -2.9; ERa SRC1 pot: 106.0

Results for COc1ccccc1-n1c(SCC(=O)NC2CCCCC2)nc2c(c1=O)SCC2 ?
Smad3 FoxH1 inh: -2.5; ERa SRC1 inh: 4.3; ERb coact inh: 0.9; MRP-1 activ: -3.6; MRP resist rev: 0.1; ERa SRC1 pot: 696.6*

What do the screens show for `COC(=O)C1C2C=CC3(CN(Cc4ccco4)C(=O)C13)O2` (stereo not given)?
Smad3 FoxH1 inh: -9.1; ERa SRC1 inh: -14.2; ERb coact inh: -5.9; MRP-1 activ: -1.4; MRP resist rev: 30.5; ERa SRC1 pot: 85.2

How did C=CCn1c(NC(=O)c2ccccc2Cl)c(C#N)c2nc3ccccc3nc21 do in these assays?
Smad3 FoxH1 inh: 34.0; ERa SRC1 inh: -11.7; ERb coact inh: -6.8; MRP-1 activ: -5.0; MRP resist rev: -14.1; ERa SRC1 pot: 76.1

What do the screens show for `Cc1nc(-n2ncc(C#N)c2N)c2c3c(sc2n1)CCC3`?
Smad3 FoxH1 inh: 12.4; ERa SRC1 inh: 66.8*[fluorescence artefact?]; ERb coact inh: 54.7*[fluorescence artefact?]; MRP-1 activ: -4.2; MRP resist rev: -4.0; ERa SRC1 pot: 208.2*[fluorescence artefact?]

How did COc1ccc2cc(Br)ccc2c1CC(=O)NC(C)(C)C do in these assays?
MRP-1 activ: -1.1

How did Cc1nn(Cc2ccccc2Cl)c2sc(C(=O)NC(C)(C)C)cc12 do in these assays?
Smad3 FoxH1 inh: -6.9; ERa SRC1 inh: -2.0; ERb coact inh: -7.2; MRP-1 activ: 0.3; MRP resist rev: -3.0; ERa SRC1 pot: 114.3

Results for O=C(NC1CCCCC1)C(c1ccccc1)N(C(=O)Cc1ccsc1)c1ccccc1 (stereo not given) ?
MRP-1 activ: 0.7

Results for CCCc1nc2sc3c(=O)n(N)cnc3c2c2c1CCCC2 ?
MRP-1 activ: -3.4

What do the screens show for `Cc1cc(NC(=O)CSc2nc3c(c(-c4cccnc4)c2C#N)CCC3)no1`?
Smad3 FoxH1 inh: -295.8; ERa SRC1 inh: 21.6; ERb coact inh: 18.6; MRP-1 activ: -0.8; MRP resist rev: 1.1; ERa SRC1 pot: 257.7*[fluorescence artefact?]

Results for N#CC(C(=O)Nc1ccc(Cl)cc1)=C1Nc2ccccc2N1 ?
Smad3 FoxH1 inh: 4.3; ERa SRC1 inh: 53.7*; ERb coact inh: 5.7; MRP-1 activ: -5.4; MRP resist rev: -10.7; ERa SRC1 pot: 163.0

What do the screens show for `O=c1cc(CN2CCN(c3ccccc3F)CC2)c2cc(O)c(-c3ccccc3)cc2o1`?
MRP-1 activ: -4.1

What do the screens show for `Fc1cccc(Cl)c1/C=N/N=C1c2ccccc2-c2ccccc21`?
Smad3 FoxH1 inh: 59.0*

Results for Cc1nn(Cc2ccccc2)c(C)c1NC(=O)c1cc(-c2cccs2)on1 ?
Smad3 FoxH1 inh: 5.9; ERa SRC1 inh: -6.6; ERb coact inh: 3.4; MRP-1 activ: 4.8*; MRP resist rev: 1.8; ERa SRC1 pot: 113.5

Results for Cc1ccccc1-c1nc(-c2ccc(NC(=O)c3ccc(Br)o3)cc2)no1 ?
Smad3 FoxH1 inh: -8.6; ERa SRC1 inh: 44.9; ERb coact inh: 39.2; MRP-1 activ: -2.9; MRP resist rev: 19.5; ERa SRC1 pot: 265.2*

Results for O=C(COC(=O)c1ccccc1Oc1ccccc1)NCc1ccco1 ?
Smad3 FoxH1 inh: 0.4; ERa SRC1 inh: 63.8*; ERb coact inh: 46.9; MRP-1 activ: -1.9; MRP resist rev: -3.0; ERa SRC1 pot: 184.7

Results for COc1cc(C)cc(OC)c1/C=C/C(=O)O ?
Smad3 FoxH1 inh: 9.0

How did O=C(Nc1nc(-c2ccc3c(c2)OCCO3)cs1)c1ccc(S(=O)(=O)N2CCCCC2)cc1 do in these assays?
Smad3 FoxH1 inh: 6.1; ERa SRC1 inh: 11.0; ERb coact inh: 15.5; MRP-1 activ: -0.6; MRP resist rev: 9.8; ERa SRC1 pot: 268.8*[fluorescence artefact?]
